PLC-gamma1 inh – blocks human PLC-gamma1 enzyme activity; purified PLC-gamma1, fluorogenic substrate, fluorescence; AID 720700; inhibition, % at 12.2 µM; actives 0.84% (n = 370,000); P19174; in the data active = inhibition above about 9.5%
PLC-beta3 inh – PLC-beta3 (human) inhibition, primary screen; Q01970; Purified PLC-beta3, fluorogenic substrate, fluorescence; inhibition, % at 12.2 µM; actives 0.18% (n = 370,000); in the data active = inhibition above about 11%
ADAM10 inh – ADAM10 inhibition, QFRET primary screen; inhibition, % at 7 µM; O14672; recombinant ADAM10, EDANS/DABCYL FRET peptide cleavage, 3 h; AID 720582; actives 0.62% (n = 370,000);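 active = inhibition above a per-campaign cutoff equal to the mean of compounds falling between control-based bounds plus 3 SD, cut at about 20% in these data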
ADAM17 inh – inhibits human ADAM17 | actives 0.83% (n = 370,000) | P78536 | inhibition, % at 6.95 µM | AID 720648 | recombinant ADAM17, EDANS/DABCYL FRET peptide cleavage;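 active = inhibition above the mean of compounds lying between control limits plus 3 SD, set per campaign, cut at about 8.5% in these data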
proKLK7 act – activates the human kallikrein-7 zymogen | P49862 | purified proKLK7, EDANS-DABCYL substrate fluorescence; 100% is mature enzyme control, 0% vehicle | activation, % at 7 µM | actives 0.9% (n = 370,000);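 active = activation above the mean of all tested compounds plus 3 SD, computed per campaign excluding outliers beyond control limits, cut at about 13% in these data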
Each line names hits and unclear results; the compound was inactive in the other large screens; ! = a repeat was not active. Rows were chosen to be rich in hits. Some 2.9% of all compounds tested hit in one or more screens of this group.

O=C(CSC1=NNC(c2ccccn2)S1)Nc1cccc(Cl)c1 (stereo not given)	ADAM10 inh 22
O=C1C=CC2=C3c4cc(O)c(O)cc4CC3(O)COC2=C1O (stereo not given)	PLC-gamma1 inh 16
COC(=O)C1=CN(CCOC23CC4CC(CC(C4)C2)C3)C=C(C(=O)OC)C1c1ccsc1	none
O=c1oc(-c2ccccc2)cc(Cl)c1Cl	proKLK7 act 347
Cc1ccc(Cn2c(=N)c(C(=O)NCC3CCCO3)cc3c(=O)n4ccccc4nc32)cc1 (stereo not given)	none
Cc1ccc(C(=O)NCCN2C3=NC[C@H](Cc4ccc(O)cc4)N3C[C@H]2Cc2ccc(O)cc2)cc1Br	PLC-gamma1 inh 10
COc1cc(C(=O)NCCOc2ccccc2C)c(Br)c(OC)c1OC	none
O=C1C=C(C#Cc2ccccc2)C[C@@H](c2ccc(F)cc2)C1	none
CCN1C(=O)[C@H]2[C@@H](c3ccc(-c4ccc(F)cc4)c(OC)c3)N3CCCC[C@@]3(C(=O)OC)[C@H]2C1=O	ADAM17 inh 8.6
O=C(CSc1nnc(CNc2ccc(F)cc2)o1)N1c2ccccc2Sc2ccccc21	ADAM10 inh 24
OC(c1ccccc1)(c1ccccc1)C1CCN(CCCOc2ccc(F)cc2)CC1	PLC-gamma1 inh 11!
CCOCCCNC(=O)c1ccc(Cn2c(=O)[nH]c3ccsc3c2=O)cc1	none
CCOC(=O)c1[nH]c2ccc(OC)cc2c1NC(=S)N1CCN(C(=O)OCC)CC1	none
CC1CCc2cc(F)ccc2N1C(=O)CSc1nnc2c3cc(F)ccc3n(C)c2n1 (stereo not given)	none
COc1ccc(CNCCS(=O)(=O)NCc2ccccc2)cc1	none
Oc1ccccc1CNc1ccc2c(c1)OCCO2	none
COc1ccc2c(CC(=O)OCC(=O)Nc3ccc4c(c3)OCO4)coc2c1	none
CC(=O)N1CCN(c2ccc(S(=O)(=O)N3CCOCC3)cc2[N+](=O)[O-])CC1	PLC-gamma1 inh 10.0
O=C(Nc1ccccc1)C1CCN(C(=O)c2ccc([N+](=O)[O-])cc2)CC1	none
CC(=O)Nc1sc(C)c(C)c1C(=O)OCC(=O)NCc1ccc(Cl)cc1	PLC-gamma1 inh 12
COc1cccc(N(C(=O)Cn2nnc(-c3ccc(C)cc3)n2)C(C(=O)NC(C)(C)C)c2c[nH]c3ccccc23)c1 (stereo not given)	ADAM10 inh 23, ADAM17 inh 12
CCN1C[C@@H]2[C@@H]3C(=O)N(C)C(=O)[C@@H]3[C@](Cc3ccccc3)(C1=O)N2C(=O)c1ccc(Cl)cc1	none
COc1ccccc1NC(=O)/C(=C/c1cccc([N+](=O)[O-])c1)c1ccccc1	none
CC(C)CNC(=O)c1coc(=O)c(Br)c1	proKLK7 act 27
COc1ccc([N+](=O)[O-])cc1N1C(=O)c2cccnc2C1=O	none
COc1ccc(CN(C)CCc2ccccn2)cc1OC	PLC-gamma1 inh 11, PLC-beta3 inh 13
CC(=O)c1cccc(NC(=O)CN2C(=O)NC3(CCCCCCC3)C2=O)c1	none
CC(C)(CN1CCNCC1)NS(=O)(=O)c1ccc(Cl)cc1	PLC-gamma1 inh 16
COc1ccc(NC(=O)c2cccc(S(=O)(=O)N(C)c3ccccc3)c2)cn1	none
CC(=O)Oc1ccc(CC(C(=O)O)N2C(=O)c3ccccc3C2=O)cc1 (stereo not given)	none
O=C1CC(SC(=S)C2CCCC2=O)C(=O)N1 (stereo not given)	PLC-gamma1 inh 12
C=CC[C@@H](Cc1ccc(F)cc1)C(=O)OC[C@@H]1CCCN1C(=O)[C@H](CC=C)CC(=O)N[C@H](CO)Cc1ccccc1	PLC-gamma1 inh 9.7, PLC-beta3 inh 12, ADAM17 inh 15
CC(C)(C)c1ccc(COC(=O)CN2C(=O)NC3(CCCC3)C2=O)cc1	none
Cc1cn(S(=O)(=O)c2ccc(Br)cc2)cn1	none
COC(=O)C1=C(C)N(Cc2ccccc2C(F)(F)F)C(=NCc2ccc3c(c2)OCO3)NC1c1ccccc1C(F)(F)F (stereo not given)	PLC-beta3 inh 11
Fc1ccc(CNc2ncnc3cc(Cl)ccc23)cc1	none
CCOC(=O)N1CCN(C(=O)COC(=O)c2oc3ccc(OC)cc3c2C)CC1	none
O=C(COC(=O)c1ccc(Cl)c([N+](=O)[O-])c1)Nc1ccccc1OC(F)F	none
CCOC(=O)c1c(NC(=S)Nc2ccccc2)sc2c1CCN(CC)C2	proKLK7 act 75
COC(=O)c1nc2n(n1)C(c1cccc(Cl)c1)C1=C(CC(C)(C)CC1=O)N2 (stereo not given)	proKLK7 act 19
Cn1cc(P(=S)(N2CCOCC2)N2CCOCC2)cc1P(=O)(N1CCOCC1)N1CCOCC1	PLC-gamma1 inh 18
COc1cc(C(=O)OCn2nnc3ccccc3c2=O)cc(OC)c1OC	none
Cc1cccc(Nc2nc(N)c([N+](=O)[O-])c(N3CCCC(C)C3)n2)c1 (stereo not given)	ADAM17 inh 9.0
O=C(/C=C/c1ccccc1)OCC(=O)N1CCCC1	PLC-gamma1 inh 11
CCc1ccc(C(O)c2ncc(-c3ccc4ccccc4c3)[nH]2)cc1 (stereo not given)	none
O=C1CCCN2N=C(SCC(=O)Nc3nc4ccccc4s3)SC2=N1	PLC-gamma1 inh 10
CCNC(=O)NC(=O)COC(=O)c1ccccc1SCC(=O)NC(=O)NCC	proKLK7 act 39
O=C(CN(c1cccc(C(F)(F)F)c1)S(=O)(=O)c1ccc(Cl)c([N+](=O)[O-])c1)NCc1ccc(F)cc1	PLC-beta3 inh 11, ADAM10 inh 20
Cc1cc(SCc2ccccc2)nc(=O)[nH]1	none
CC(=O)Nc1ccc(C=NNc2ccc(S(=O)(=O)Nc3ccccc3C(=O)O)cc2[N+](=O)[O-])cc1	PLC-gamma1 inh 11
Cn1c(C(C(=O)NCC2CCCO2)N(C(=O)Cn2nnc3ccccc32)C2CCCCC2)nc2ccccc21 (stereo not given)	none
C[C@H]1CN([C@@H](C)CO)C(=O)Cc2cc(NC(=O)CCN3CCOCC3)ccc2O[C@@H]1CN(C)Cc1ccc(Oc2ccccc2)cc1	none
CCN(CC)c1ccc(NC(=O)c2ccccc2)cc1S(=O)(=O)Nc1ccccc1OC	ADAM17 inh 9.4
CCN(CC)c1ccc(NC(=O)c2cccc(C)c2)cc1S(=O)(=O)Nc1ccccc1OC	ADAM10 inh 25, ADAM17 inh 13
Cc1ccc(NS(=O)(=O)c2cc(NC(=O)c3ccc4c(c3)NC(=O)CS4)ccc2C)c(C)c1	ADAM10 inh 26, ADAM17 inh 10
CCn1ncc(/C=C/C(=O)Nc2c(C)nn(Cc3ccc(Cl)cc3Cl)c2C)c1C	none
Cc1ccc(S(=O)(=O)N2CCN(C(=O)c3cc4c(C)nn(-c5ccccc5C)c4s3)CC2)cc1	ADAM10 inh 22, ADAM17 inh 9.0
O=C(Cn1cnc2ccccc2c1=O)NCC(=O)N1CCOCC1	none

Compound activity as filed in PubChem BioAssay.
